High-throughput results from PubChem.
FAS-TE inh: blocks the thioesterase domain of human fatty acid synthase | P49327 | recombinant FAS-TE, OMFH fluorogenic substrate, fluorescence endpoint | inhibition, % at 15 µM | actives 0.67% (n = 360,000);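 active = compounds whose normalised, plate-corrected inhibition of enzyme fluorescence in the single-dose primary screen is 50% or more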;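 note: 0% = DMSO with enzyme and 100% = substrate without enzyme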
APOBEC3G inh: APOBEC3G (human) deaminase inhibition | actives 0.28% (n = 330,000) | recombinant A3G, ssDNA deamination FAM/TAMRA fluorescence | AID 493012 | inhibition, % at 20 µM | Q9HC16;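 active = inhibition of at least 40% at 20 µM, with no more than 30% in the related APOBEC3A deaminase screen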;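 note: plate controls were DMSO wells with A3G for no effect and wells lacking A3G enzyme for full effect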
NPR1 activator: GC-A (human) enzyme activation; P16066; HEK293 GC-A cells, cGMP TR-FRET, EC30 ANP; 0% at EC30 ANP, 100% saturating ANP; activation, % at 10 µM; actives 0.14% (n = 370,000); AID 1671463; in the data active = activation above about 40%
NPR2 activator: GC-B (human) receptor activation. HEK293-GC-B cells, CNP EC30, cGMP TR-FRET; 0% at EC30 CNP, 100% saturating CNP. actives 0.11% (n = 370,000). P20594. AID 1920062. activation, % at 10 µM;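 active = activation at 10 µM reaching about 35% in either raw or pattern-adjusted values, limit read from the data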
A3A deaminase: human APOBEC3A DNA deaminase inhibition; recombinant A3A, FAM/TAMRA ssDNA deamination fluorescence; inhibition, % at 20 µM; actives 0.41% (n = 330,000);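 active = at least 40% inhibition at 20 µM here, with at most 30% in a related deaminase screen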;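 note: plate controls were A3A with DMSO for no effect and wells lacking A3A enzyme for full effect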
Target sequence (P31941 whole entry, looked up): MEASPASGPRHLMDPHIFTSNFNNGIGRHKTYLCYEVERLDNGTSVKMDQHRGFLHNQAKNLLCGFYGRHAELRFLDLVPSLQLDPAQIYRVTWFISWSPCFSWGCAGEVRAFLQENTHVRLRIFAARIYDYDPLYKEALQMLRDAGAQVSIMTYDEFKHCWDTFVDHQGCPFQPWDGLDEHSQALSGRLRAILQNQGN
APOBEC3A confirm: APOBEC3A (human) deaminase inhibition, confirmed; shares compounds with A3A deaminase; recombinant A3A, ssDNA deaminase UDG fluorescence assay; inhibition, % at 20 µM; actives 63% (n = 1,400);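 active = inhibition reaching a set limit, 80% of the first screen's cutoff, at 20 µM in any replicate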;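 note: plate controls were DMSO wells with A3A for no effect and wells lacking A3A enzyme for full effect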
UDG ctr A3A: inhibits UDG, flagging false APOBEC3A inhibitors | shares compounds with A3A deaminase | AID 504714 | 1,000 tested, under 10 active | UDG counterscreen, FAM/TAMRA uracil oligo fluorescence | inhibition, % at 20 µM; call rule not given here
* = called active by the depositor; · = no result shown. This is a sample that favours compounds with a hit; in the whole collection about 1.4% have one here.

SMILES	FAS-TE inh	APOBEC3G inh	NPR1 activator	NPR2 activator	A3A deaminase	APOBEC3A confirm	UDG ctr A3A
CCn1c(SC)nnc1-c1nn(-c2ccccc2)ccc1=O	-6.9	15.5	-1.5	3.3	57.9*	66.3*	-3.5
COC(=O)Cc1ccc2sc(-c3ccccc3)nc2c1	11.4	-0.5	10.1	-4.9	-0.8	·	·
CCCCn1c(N)c(N(CCC(C)C)C(=O)C2CC(=O)N(c3cccc(SC)c3)C2)c(=O)[nH]c1=O (stereo not drawn)	-0.6	9.3	0.4	-1.7	45.2*	0.1	·
CN(c1ccc(Br)cc1)S(=O)(=O)c1ccc2[nH]cc(C(=O)NCCN3CCOCC3)c(=O)c2c1	-8.4	6.0	2.0	-2.7	42.0*	-1.5	·
CCn1nc(NC(=O)COC)c2cc3cc(C)ccc3nc21	0.6	15.6	1.4	-4.6	45.1*	59.0*	-0.3
C=CCN1[C@@H](C)COc2cc(N3CCCC3)ccc2S1(=O)=O	·	·	4.9	5.2	·	·	·
N#Cc1c(C(F)(F)F)cc(-c2cccs2)nc1SCC(=O)O	18.2	-1.9	-1.1	4.0	-0.3	·	·
Nc1ccccc1-c1n[nH]c(=S)s1	-8.1	·	·	·	·	·	·
CC(C)=CC([C@]12C[C@H](CO)N[C@@H]1Nc1ccccc12)S(=O)(=O)c1ccccc1 (stereo partly drawn)	·	·	-3.1	-1.0	·	·	·
COC(C(=O)Nc1ccc(NC(=O)C(OC)c2ccccc2)cc1)c1ccccc1 (stereo not drawn)	-0.4	2.4	1.3	0.6	1.5	·	·
COc1cc(/C=C(\C#N)C(=O)NCc2ccccc2)ccc1OCc1ccc(C(=O)O)cc1	-3.2	-0.4	2.1	-5.9	-2.0	·	·
CC[C@@]12C(=O)N(c3cccc(Br)c3)C(=O)N1[C@H](c1ccc(OC)cc1)[C@@H]1C(=O)N(C(C)(C)C)C(=O)[C@@H]12	14.4	-5.6	-2.5	-1.5	-2.6	·	·
Cc1ccc(NC(=O)CN(C)CC(=O)Nc2ccc(F)c(Cl)c2)cc1	19.2	15.6	3.8	-5.1	61.0*	4.4	·
COCCCN1C(=O)[C@H](CC(=O)N2CCCCC2)[C@]2(C(=O)OC)CCCCC=C12	·	·	3.9	0.3	·	·	·
CCN1CCN(S(=O)(=O)c2ccc(Cl)c(C(=O)N(C)C(c3ccccc3)c3ccccc3)c2)CC1	14.5	17.3	-17.3	-8.3	57.3*	63.8*	-2.1
CCCS(=O)(=O)c1c(S(=O)(=O)CCC)c2c(C(N)=O)cccn2c1C(=O)c1ccc(F)cc1	-0.3	-5.4	-1.2	1.3	-0.3	·	·
Brc1cc2ccccc2[n+](Cc2ccccc2)c1	-6.4	-8.2	-0.8	0.8	-5.2	·	·
CCCn1nc(NC(=O)COC)c2cc3cc(C)ccc3nc21	-4.8	27.8	·	·	52.7*	57.8*	-2.0
CCN1/C(=C/c2cc[n+](CCCS(=O)(=O)[O-])c3ccccc23)Sc2ccccc21	-11.2	20.1	-3.9	-5.5	75.5*	68.6*	-1.2
CC[N+](C)(CC)CCC(c1ccccc1)C1CCCCC1 (stereo not drawn)	-7.2	10.4	6.2	1.5	48.0*	66.9*	-2.4
O=C(Nc1ccc(NC(=O)c2ccc(Cl)cc2Cl)cc1)c1cccs1	-0.9	8.2	1.1	-0.9	53.5*	41.2*	-1.5
CC1=CC(C)C(C[N+]2(C)CCCCC2)C(C)C1 (stereo not drawn)	-5.2	13.3	0.4	-0.4	57.7*	56.0*	-3.2
Cc1ccc(NC(=O)Cc2cccc(OC(F)F)c2)c(S(=O)(=O)N2CCOCC2)c1	·	·	-2.2	7.3	·	·	·
Cc1cc(O)c(Sc2ncn[nH]2)cc1NS(=O)(=O)c1ccc(Cl)cc1	-18.5	-5.9	-1.4	1.5	1.7	·	·
C[C@@H]1/C=C/CC(=O)N2[C@H](CC(=O)N[C@@H]1c1ccccc1)C[C@@H](C)[C@H]2c1ccccc1	·	·	-1.0	-0.4	·	·	·
N#C/C(=C\c1ccc(-c2ccc([N+](=O)[O-])cc2Br)o1)C(=O)N1CCN(c2ccccc2)CC1	35.6	2.1	-1.1	2.0	47.8*	11.4	·
CCN(CC)CCOc1ccc2c(c1)C(=NO)c1cc(OCCN(CC)CC)ccc1-2	-11.1	26.0	-4.7	-3.9	47.3*	37.0*	-1.1
CC(=O)N1CCc2cc(S(=O)(=O)NCCC(=O)NCc3ccc(Cl)cc3)ccc21	·	·	-3.4	-12.7	·	·	·
CCC1=[N+](C)CCn2c(C)ccc21	-8.0	26.6	2.5	1.7	64.0*	76.1*	4.1
